Where a chain is given by its changes, count along the chain named.

Assay in all cases: PBM; 200 nM protein, PBS
Conditions in all cases: dsDNA, one strand shown

Assay [1] concerns the target SHOX (Homo sapiens, UniProt O15266 103-189).
Assay [2] has as its target ALX4 (Homo sapiens, UniProt Q9H161 200-286).
For assay [3], the target named is ALX4 (Homo sapiens, UniProt Q9H161 200-286, Q225E).
The target in assay [4] is SHOX (Homo sapiens, UniProt O15266 103-189, R173C).
Assay [5] concerns the target T1, PAX4 (Homo sapiens, UniProt O43316 9-242, R200K).
T1 sequence: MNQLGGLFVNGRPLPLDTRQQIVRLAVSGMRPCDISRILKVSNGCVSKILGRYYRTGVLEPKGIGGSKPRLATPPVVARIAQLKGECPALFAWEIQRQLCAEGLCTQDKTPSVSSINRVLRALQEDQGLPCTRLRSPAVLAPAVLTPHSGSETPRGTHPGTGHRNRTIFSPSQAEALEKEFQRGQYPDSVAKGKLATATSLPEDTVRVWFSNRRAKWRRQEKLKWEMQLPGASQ

Assay [6] has as its target T2, PAX4 (Homo sapiens, UniProt O43316 9-242).
T2 sequence: T1 sequence with K192R

Assay [7] has as its target ALX1 (Homo sapiens, UniProt Q15699 118-204, L144V).
Assay [8] deals with T3, PAX4 (Homo sapiens, UniProt O43316 9-242, R200Q).
T3 sequence: T1 sequence with K192Q

Assay [9] addresses ALX1 (Homo sapiens, UniProt Q15699 118-204, L144R).
In assay [10] the target is T4, PAX4 (Homo sapiens, UniProt O43316 9-242, F177V).
T4 sequence: T1 sequence with F169V, K192R

The target of assay [11] is T5, PAX4 (Homo sapiens, UniProt O43316 9-242, F177Y).
T5 sequence: T1 sequence with F169Y, K192R

For assay [12], the target named is T6, PAX4 (Homo sapiens, UniProt O43316 9-242, R227W).
T6 sequence: T1 sequence with K192R, R219W

Assay [13] addresses ALX1 (Homo sapiens, UniProt Q15699 118-204).
The target in assay [14] is PRRX1 (Homo sapiens, UniProt P54821 80-166, F113S).
PRRX1 (Homo sapiens, UniProt P54821 80-166, F113S), sequence (P54821 80-166 F113S): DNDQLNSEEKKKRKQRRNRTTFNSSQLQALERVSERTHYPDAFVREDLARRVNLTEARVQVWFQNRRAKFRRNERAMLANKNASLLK
Assay [15] addresses PRRX1 (Homo sapiens, UniProt P54821 80-166).
Assay [16] has as its target HOXA7 (Homo sapiens, UniProt P31268 116-202).
The target of assay [17] is HOXA7 (Homo sapiens, UniProt P31268 116-202, W177C).
HOXA7 (Homo sapiens, UniProt P31268 116-202, W177C), sequence (P31268 116-202 W177C): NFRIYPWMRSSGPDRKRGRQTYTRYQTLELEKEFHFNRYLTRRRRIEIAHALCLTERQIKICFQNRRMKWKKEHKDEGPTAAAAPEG
In assay [18] the target is MSX2 (Homo sapiens, UniProt P35548 130-214, R199I).
MSX2 (Homo sapiens, UniProt P35548 130-214, R199I), sequence (P35548 130-214 R199I): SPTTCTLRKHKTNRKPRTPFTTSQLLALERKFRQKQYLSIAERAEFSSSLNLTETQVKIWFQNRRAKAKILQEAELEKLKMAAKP
The target of a further assay is PITX2 (Homo sapiens, UniProt Q99697 72-157).
Assay [19] deals with MSX2 (Homo sapiens, UniProt P35548 130-214).
MSX2 (Homo sapiens, UniProt P35548 130-214), sequence (P35548 130-214): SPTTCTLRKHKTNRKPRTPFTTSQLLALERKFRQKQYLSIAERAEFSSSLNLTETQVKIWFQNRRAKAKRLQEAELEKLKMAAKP
For assay [20], the target named is MSX2 (Homo sapiens, UniProt P35548 130-214, F161Y).
MSX2 (Homo sapiens, UniProt P35548 130-214, F161Y), sequence (P35548 130-214 F161Y): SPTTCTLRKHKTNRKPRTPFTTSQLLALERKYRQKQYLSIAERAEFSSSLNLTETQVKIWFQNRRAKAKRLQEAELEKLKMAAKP
Assay [21] addresses HOXA2 (Homo sapiens, UniProt O43364 129-215, R185T).
Assay [22] has as its target ALX3 (Homo sapiens, UniProt O95076 139-225, N203Q).
In assay [23] the target is HOXA2 (Homo sapiens, UniProt O43364 129-215, R185K).
HOXA2 (Homo sapiens, UniProt O43364 129-215, R185K), sequence (O43364 129-215 R185K): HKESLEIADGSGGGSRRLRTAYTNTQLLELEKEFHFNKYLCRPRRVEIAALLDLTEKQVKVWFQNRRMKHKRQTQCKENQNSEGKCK
Assay [24] has as its target ALX3 (Homo sapiens, UniProt O95076 139-225).
Assay [25] addresses ALX3 (Homo sapiens, UniProt O95076 139-225, L168Q).
The target in assay [26] is ALX3 (Homo sapiens, UniProt O95076 139-225, L168V).
ALX3 (Homo sapiens, UniProt O95076 139-225, L168V), sequence (O95076 139-225 L168V): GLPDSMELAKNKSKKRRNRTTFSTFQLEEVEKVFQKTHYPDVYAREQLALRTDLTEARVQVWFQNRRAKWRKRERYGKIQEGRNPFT
In assay [27] the target is HOXA2 (Homo sapiens, UniProt O43364 129-215, Y150S).
HOXA2 (Homo sapiens, UniProt O43364 129-215, Y150S), sequence (O43364 129-215 Y150S): as the sequence (O43364 129-215 R185K) above, with Y22S, K57R counted along it
The target in assay [28] is ALX3 (Homo sapiens, UniProt O95076 139-225, N203S).
ALX3 (Homo sapiens, UniProt O95076 139-225, N203S), sequence (O95076 139-225 N203S): as the sequence (O95076 139-225 L168V) above, with V30L, N65S counted along it
In assay [29] the target is HOXA2 (Homo sapiens, UniProt O43364 129-215).
HOXA2 (Homo sapiens, UniProt O43364 129-215), sequence (O43364 129-215): as the sequence (O43364 129-215 R185K) above, with K57R counted along it
The target of assay [30] is HOXB6 (Homo sapiens, UniProt P17509 132-218, K202E).
HOXB6 (Homo sapiens, UniProt P17509 132-218, K202E), sequence (P17509 132-218 K202E): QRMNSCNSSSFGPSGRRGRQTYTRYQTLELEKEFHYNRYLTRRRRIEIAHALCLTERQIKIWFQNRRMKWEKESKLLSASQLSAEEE
Assay [31] has as its target HOXB6 (Homo sapiens, UniProt P17509 132-218).

SHOX (Homo sapiens, UniProt O15266 103-189), sequence (O15266 103-189): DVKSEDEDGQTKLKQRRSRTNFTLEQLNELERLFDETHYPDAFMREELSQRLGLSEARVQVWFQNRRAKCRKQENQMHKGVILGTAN
SHOX (Homo sapiens, UniProt O15266 103-189, R173C), sequence (O15266 103-189 R173C): as the sequence (O15266 103-189) above, with R71C counted along it
ALX3 (Homo sapiens, UniProt O95076 139-225, N203Q), sequence (O95076 139-225 N203Q): as the sequence (O95076 139-225 L168V) above, with V30L, N65Q counted along it
ALX3 (Homo sapiens, UniProt O95076 139-225, L168Q), sequence (O95076 139-225 L168Q): as the sequence (O95076 139-225 L168V) above, with V30Q counted along it
ALX1 (Homo sapiens, UniProt Q15699 118-204, L144V), sequence (Q15699 118-204 L144V): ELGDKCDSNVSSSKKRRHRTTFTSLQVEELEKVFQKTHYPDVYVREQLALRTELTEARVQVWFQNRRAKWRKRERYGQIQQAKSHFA
ALX1 (Homo sapiens, UniProt Q15699 118-204, L144R), sequence (Q15699 118-204 L144R): as the sequence (Q15699 118-204 L144V) above, with V27R counted along it
ALX1 (Homo sapiens, UniProt Q15699 118-204), sequence (Q15699 118-204): as the sequence (Q15699 118-204 L144V) above, with V27L counted along it
ALX3 (Homo sapiens, UniProt O95076 139-225), sequence (O95076 139-225): as the sequence (O95076 139-225 L168V) above, with V30L counted along it
HOXA2 (Homo sapiens, UniProt O43364 129-215, R185T), sequence (O43364 129-215 R185T): as the sequence (O43364 129-215 R185K) above, with K57T counted along it
PRRX1 (Homo sapiens, UniProt P54821 80-166), sequence (P54821 80-166): as the sequence (P54821 80-166 F113S) above, with S34F counted along it
ALX4 (Homo sapiens, UniProt Q9H161 200-286, Q225E), sequence (Q9H161 200-286 Q225E): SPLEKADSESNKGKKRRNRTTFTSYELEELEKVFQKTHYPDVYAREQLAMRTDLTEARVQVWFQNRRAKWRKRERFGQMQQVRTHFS
ALX4 (Homo sapiens, UniProt Q9H161 200-286), sequence (Q9H161 200-286): as the sequence (Q9H161 200-286 Q225E) above, with E26Q counted along it
HOXB6 (Homo sapiens, UniProt P17509 132-218), sequence (P17509 132-218): as the sequence (P17509 132-218 K202E) above, with E71K counted along it
HOXA7 (Homo sapiens, UniProt P31268 116-202), sequence (P31268 116-202): as the sequence (P31268 116-202 W177C) above, with C62W counted along it

Take CCCTCCCG: the binding signal is 6.94 upbm affinity estimate (log intensity, higher = more binding, comparable within an allelic series) with SHOX [1]; 8.02 upbm affinity estimate (log intensity, higher = more binding, comparable within an allelic series) with ALX4 [2]; 8.18 upbm affinity estimate (log intensity, higher = more binding, comparable within an allelic series) in the assay with ALX4 [3]; 7.03 upbm affinity estimate (log intensity, higher = more binding, comparable within an allelic series) with SHOX [4].

On to GCAAATTA, for which the binding signal with SHOX [1] is 11.6 upbm affinity estimate (log intensity, higher = more binding, comparable within an allelic series); with PAX4 [5] it was 11.6 upbm affinity estimate (log intensity, higher = more binding, comparable within an allelic series); in the assay with PAX4 [6], 12.1 upbm affinity estimate (log intensity, higher = more binding, comparable within an allelic series); with ALX1 [7], 11.2 upbm affinity estimate (log intensity, higher = more binding, comparable within an allelic series); with PAX4 [8] it was 11.9 upbm affinity estimate (log intensity, higher = more binding, comparable within an allelic series); with SHOX [4] it was 8.89 upbm affinity estimate (log intensity, higher = more binding, comparable within an allelic series). For the same sequence, the binding signal in the assay with ALX1 [9] is 10.8 upbm affinity estimate (log intensity, higher = more binding, comparable within an allelic series); in the assay with PAX4 [10], 10.3 upbm affinity estimate (log intensity, higher = more binding, comparable within an allelic series); with PAX4 [11] it was 10.8 upbm affinity estimate (log intensity, higher = more binding, comparable within an allelic series); with PAX4 [12], 10.8 upbm affinity estimate (log intensity, higher = more binding, comparable within an allelic series); with ALX1 [13] it was 12 upbm affinity estimate (log intensity, higher = more binding, comparable within an allelic series).

Take GGAGGGAA: the binding signal in the assay with SHOX [1] was 7.13 upbm affinity estimate (log intensity, higher = more binding, comparable within an allelic series); with PRRX1 [14], 9.41 upbm affinity estimate (log intensity, higher = more binding, comparable within an allelic series); with SHOX [4], 7.16 upbm affinity estimate (log intensity, higher = more binding, comparable within an allelic series); with PRRX1 [15], 9.45 upbm affinity estimate (log intensity, higher = more binding, comparable within an allelic series).

With TAACAATA, the binding signal with SHOX [1] is 8.71 upbm affinity estimate (log intensity, higher = more binding, comparable within an allelic series); in the assay with HOXA7 [16], 9.77 upbm affinity estimate (log intensity, higher = more binding, comparable within an allelic series); in the assay with HOXA7 [17], 8.92 upbm affinity estimate (log intensity, higher = more binding, comparable within an allelic series).

As to ACTGGGGG, the binding signal in the assay with SHOX [1] was 7.05 upbm affinity estimate (log intensity, higher = more binding, comparable within an allelic series); with PAX4 [5] it was 8.98 upbm affinity estimate (log intensity, higher = more binding, comparable within an allelic series); in the assay with PAX4 [6], 9.06 upbm affinity estimate (log intensity, higher = more binding, comparable within an allelic series); in the assay with MSX2 [18] it was 9.43 upbm affinity estimate (log intensity, higher = more binding, comparable within an allelic series); in the assay with ALX1 [7], 6.32 upbm affinity estimate (log intensity, higher = more binding, comparable within an allelic series); with PAX4 [8], 9.22 upbm affinity estimate (log intensity, higher = more binding, comparable within an allelic series). Also, the binding signal was 7.95 upbm affinity estimate (log intensity, higher = more binding, comparable within an allelic series) with PITX2; 7.08 upbm affinity estimate (log intensity, higher = more binding, comparable within an allelic series) in the assay with SHOX [4]; 6.52 upbm affinity estimate (log intensity, higher = more binding, comparable within an allelic series) with ALX1 [9]; 9.12 upbm affinity estimate (log intensity, higher = more binding, comparable within an allelic series) with PAX4 [10]; 9.41 upbm affinity estimate (log intensity, higher = more binding, comparable within an allelic series) with MSX2 [19]; 9.07 upbm affinity estimate (log intensity, higher = more binding, comparable within an allelic series) with PAX4 [11]. Besides, the binding signal was 9.45 upbm affinity estimate (log intensity, higher = more binding, comparable within an allelic series) with MSX2 [20]; 9.15 upbm affinity estimate (log intensity, higher = more binding, comparable within an allelic series) with PAX4 [12]; 6.23 upbm affinity estimate (log intensity, higher = more binding, comparable within an allelic series) in the assay with ALX1 [13].

As to AATTAGAG, the binding signal in the assay with SHOX [1] is 11.6 upbm affinity estimate (log intensity, higher = more binding, comparable within an allelic series); with PAX4 [5] it was 11.7 upbm affinity estimate (log intensity, higher = more binding, comparable within an allelic series); with PAX4 [6], 12.2 upbm affinity estimate (log intensity, higher = more binding, comparable within an allelic series); in the assay with MSX2 [18], 12.1 upbm affinity estimate (log intensity, higher = more binding, comparable within an allelic series); in the assay with PAX4 [8], 12 upbm affinity estimate (log intensity, higher = more binding, comparable within an allelic series); in the assay with SHOX [4], 9.13 upbm affinity estimate (log intensity, higher = more binding, comparable within an allelic series). Further, the binding signal with PAX4 [10] is 10.4 upbm affinity estimate (log intensity, higher = more binding, comparable within an allelic series); with MSX2 [19], 13.3 upbm affinity estimate (log intensity, higher = more binding, comparable within an allelic series); with PAX4 [11] it was 10.9 upbm affinity estimate (log intensity, higher = more binding, comparable within an allelic series); with MSX2 [20], 13.1 upbm affinity estimate (log intensity, higher = more binding, comparable within an allelic series); with PAX4 [12], 10.8 upbm affinity estimate (log intensity, higher = more binding, comparable within an allelic series).

Take CGCCGGCG: the binding signal in the assay with SHOX [1] is 7.07 upbm affinity estimate (log intensity, higher = more binding, comparable within an allelic series); with HOXA2 [21], 7.18 upbm affinity estimate (log intensity, higher = more binding, comparable within an allelic series); with ALX3 [22], 7.92 upbm affinity estimate (log intensity, higher = more binding, comparable within an allelic series); with SHOX [4], 7.15 upbm affinity estimate (log intensity, higher = more binding, comparable within an allelic series); in the assay with HOXA2 [23], 10.2 upbm affinity estimate (log intensity, higher = more binding, comparable within an allelic series); with ALX3 [24], 7.79 upbm affinity estimate (log intensity, higher = more binding, comparable within an allelic series). The binding signal was 7.73 upbm affinity estimate (log intensity, higher = more binding, comparable within an allelic series) in the assay with ALX3 [25]; 7.68 upbm affinity estimate (log intensity, higher = more binding, comparable within an allelic series) with ALX3 [26]; 10.3 upbm affinity estimate (log intensity, higher = more binding, comparable within an allelic series) with HOXA2 [27]; 8.03 upbm affinity estimate (log intensity, higher = more binding, comparable within an allelic series) with ALX3 [28]; 7.22 upbm affinity estimate (log intensity, higher = more binding, comparable within an allelic series) with HOXA2 [29].

CCAGCTCC: the binding signal was 7.19 upbm affinity estimate (log intensity, higher = more binding, comparable within an allelic series) with SHOX [1]; 8.94 upbm affinity estimate (log intensity, higher = more binding, comparable within an allelic series) with HOXB6 [30]; 7.65 upbm affinity estimate (log intensity, higher = more binding, comparable within an allelic series) with ALX3 [22]; 7.18 upbm affinity estimate (log intensity, higher = more binding, comparable within an allelic series) with SHOX [4]; 7.54 upbm affinity estimate (log intensity, higher = more binding, comparable within an allelic series) in the assay with ALX3 [24]; 7.75 upbm affinity estimate (log intensity, higher = more binding, comparable within an allelic series) in the assay with ALX3 [25]. In addition, the binding signal was 7.76 upbm affinity estimate (log intensity, higher = more binding, comparable within an allelic series) with ALX3 [26]; 7.69 upbm affinity estimate (log intensity, higher = more binding, comparable within an allelic series) with ALX3 [28]; 8.78 upbm affinity estimate (log intensity, higher = more binding, comparable within an allelic series) in the assay with HOXB6 [31].

The values are drawn from paper PMC11006913.
